# Assay outcomes: PubChem, Broad Institute
# Most compounds without a hit are left out; they make up all but 2.7% or so of the library.
# EWS-Fli inh – inhibitors of EWS/Fli oncoprotein transcriptional activity; A673 NR0B1-luciferase reporter, viability-normalised; inhibition, % at 12.6 µM; 0.67% of 350,000 active;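 active means mean inhibition of at least 50% after viability correction, with every replicate also passing that limit; inconclusive means mean reaches 50% but only one of two replicates passes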;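 further: firefly luciferase signal divided by Alamar Blue viability fluorescence both relative to DMSO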
# CFTR F508del cor – CFTR F508del correction in bronchial cells; CFBE cells, YFP halide quenching; stimulated with forskolin plus potentiator P3; % fluorescence drop versus neutral controls; activity (quench increase), % at 7.58 µM; AID 720511; 0.36% of 350,000 active;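 active means mean added fluorescence quench of at least 8% versus neutral control, with both replicates also reaching 8%; inconclusive means only one of the mean or replicate conditions met; inactive means mean below 8% and not both replicates reaching 8%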;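 further: cells transiently co-express mutant CFTR-F508del with the halide-sensitive YFP; corrector assay measuring rescue of mutant channel to the surface after 24 h compound exposure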
# PAX8 inh HTS – inhibitors of PAX8 transcriptional activity in RMG-I cells; RMG-I TPO-luciferase reporter, SteadyGlo, 24 h; inhibition, % at 12.6 µM; 1.2% of 360,000 active;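 active means mean replicate inhibition at least 60% with every replicate also reaching 60%; inconclusive means only one of the two criteria is met; inactive means mean below 60% and not all replicates reaching 60%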;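 further: luciferase light reporting Pax8 driven TPO promoter activity; plate controls were median of neutral control wells for no effect and mitoxantrone controls for full effect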
# INS-1E GSIS act – primary screen for activators of insulin secretion dependent on glucose, INS-1E cells, GLuc reporter luminescence. INS-1E GLuc reporter insulin secretion, 2-3 h. AID 743287. 0.61% of 370,000 active. activation, % at 16.6 µM;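 active means lowest replicate activation of at least 40%, so every replicate reaches that level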;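 further: 0% = median of neutral control wells and 100% = median of IBMX positive control wells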
# HIV Env fusion – inhibitors of HIV Env-mediated cell fusion; AID 651610; 1.1% of 360,000 active; HeLa-JRFL Env/CEM21 cell fusion, luciferase; inhibition, % at 12.3 µM;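 active means mean replicate inhibition score of at least 50 and every replicate individually at or above 50; inconclusive means only one of the two criteria met; inactive means mean below 50 and not all replicates reaching 50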;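 further: 0% = plate neutral controls and 100% = maraviroc near 300 nM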
# PGC1a acetyl inh – PGC1a acetylation modulation, inhibitor mode. U2OS PGC1a acetylation, AlphaScreen anti-acetyl-lysine; with virally co-expressed GCN5 acetyltransferase. inhibition, % at 15.6 µM. 0.17% of 350,000 active;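 active means every replicate shows inhibition of at least 40%; inconclusive means mean inhibition at least 40% but some replicate below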;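 further: 0% = neutral control wells and 100% = positive control wells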
# * marks the source's active call; other numbers are inactive results; ? = inconclusive; . = no result shown; [ ] = another dose, or the depositor's remark.
SMILES,EWS-Fli inh,CFTR F508del cor,PAX8 inh HTS,INS-1E GSIS act,HIV Env fusion,PGC1a acetyl inh
Cc1cccc(N2CCN(C(=O)c3ccc4[nH]c(C)c(C)c4c3)CC2)c1C,54*,11*,29,-5,.,-2
Cn1c(=NC(=O)CS(=O)(=O)c2ccccc2)sc2ccccc21,-26,-1,-107,1,-21,-5
Cc1nc2ccccc2c(=O)n1-c1cccc(NC(=O)c2cccs2)c1,-7,-3,19,1,-6,.
C[C@H](CO)N1C[C@H](C)[C@H](CN(C)S(=O)(=O)c2ccccc2)OCCCC[C@H](C)Oc2ccc(NS(=O)(=O)c3cn(C)cn3)cc2C1=O,4,0,18,-1,1[16.7 µM],9
CCCCCCN(C(=O)CCl)c1ccccc1,42,-1,104*,2,16,3
Cc1ccc(C(=O)c2cc([N+](=O)[O-])ccc2N2CC(C)OC(C)C2)cc1 (stereo not given),?,0,9,2,-1,11
CCOC(=O)[C@H]1[C@H]2COc3ccccc3[C@@H]2N2C(=O)c3cc(C)ccc3NC(=O)[C@@]12C,-11,1,-23,21,-19,-8
O=C(Nc1ccc2c(c1)[C@H]1C[C@H](CC(=O)N3CCOCC3)O[C@@H](CO)[C@H]1O2)Nc1ccccc1F,1,-3,-24,-2,-52[16.7 µM],1
CO[C@@H]1CN(C)C(=O)c2cc(NC(=O)c3ccc4c(c3)OCO4)ccc2OC[C@@H](C)N(CC2CC2)C[C@H]1C,4,-3,2,-10,3[16.7 µM],105*
C[C@@H]1CN([C@H](C)CO)C(=O)c2cc(NC(=O)Nc3cccc4ccccc34)ccc2O[C@@H]1CN(C)CC1CCCCC1,70*,-1,.,-23,.,-18
CO[C@@H]1CN(C)C(=O)c2cc(NC(=O)C3CCCC3)ccc2OC[C@H](C)N(CC2CC2)C[C@H]1C,-5,-4,4,0,.,-5
O=[N+]([O-])CC(c1ccc(F)cc1)c1c[nH]c2ccccc12 (stereo not given),55*,3,43,-18,-28,.
COCCn1c(=S)[nH]c2sc3c(c2c1=O)CCCC3,11,1,-7,45*,2,.
CCCNC(=O)C[C@@H]1C[C@@H]2c3cc(NC(=O)CN(C)C)ccc3O[C@@H]2[C@H](CO)O1,-2,0,-3,-1,91*[16.7 µM],-1
O=C(C[C@@H]1C=C[C@H](NC(=O)C2CCC2)[C@H](CO)O1)NCC1CC1,-4,6,7,1,-4[16.7 µM],5
OC(c1cc(-c2cccc(Cl)c2)nc2ccccc12)C1CCCCN1 (stereo not given),-3,0,6,29,-22,-45
CCOC(=O)N1CCN(S(=O)(=O)c2ccc3c4c(cccc24)C(=O)N3)CC1,5,-1,5,42*,-7,.
C/C(=N\Nc1ncnc2sc(C)c(C)c12)c1ccccn1,7,21*,58,13,11,.
C[C@H](CO)N1C[C@H](C)[C@H](CN(C)Cc2ccc(Cl)c(Cl)c2)OCCCC[C@H](C)Oc2ccc(NC(=O)Nc3ccc(F)cc3)cc2C1=O,1,-1,64*,9,50[16.7 µM],-8
CC(=O)c1cccc(NC2c3ccccc3C(=O)N2Cc2ccco2)c1 (stereo not given),7,3,7,8,9,3
CC(C)C(=O)Nc1cccc(COc2ccc(CN(Cc3ccccc3)C(=O)OC(C)(C)C)cc2)c1,25,-2,72*,-21,58*,-31
COc1ccc(S(=O)(=O)N(C)C[C@H]2Oc3c(NC(=O)Nc4ccc(C(F)(F)F)cc4)cccc3C(=O)N([C@@H](C)CO)C[C@H]2C)cc1,15,3,106*,-19,108*[16.7 µM],4
Cc1ccc(OCC(=O)Nc2ccc(CN3CCCCC3)cc2)c(C)c1,4,8.3*,7,-2,6,-1
Cc1cc(C)c2oc(C(=O)N(Cc3ccc(F)cc3)C3CCS(=O)(=O)C3)cc(=O)c2c1 (stereo not given),6,2,6,63*,-3,1
CCNc1nc2c(c(=O)[nH]c(=O)n2C)n1Cc1ccc(F)cc1,5,-1,5,49*,11,-5
SMILES,EWS-Fli inh,CFTR F508del cor,PAX8 inh HTS,INS-1E GSIS act,HIV Env fusion,PGC1a acetyl inh
CCCCN1CC[C@H]2C=CC[C@@H](C(=O)Nc3ccc(Cl)c(C(F)(F)F)c3)[C@H]2C1=O,9,-1,26,-10,32,7
C[C@@H]1CN([C@H](C)CO)C(=O)c2cccc(NC(=O)Nc3cccc4ccccc34)c2O[C@@H]1CN(C)S(=O)(=O)c1ccc(Cl)cc1,-2,2,84*,-13,.,3
Cc1ccc(Cn2ncc3c(N4CCN(C)CC4)ncnc32)cc1,-9,0,3,1,3,.
CCSc1ccc([C@@H]2[C@H]3C(=O)N(CC)C(=O)[C@H]3[C@]3(C(=O)OC)CCCCN23)cc1,-4,1,-4,-25,-15,-3
O=S(=O)(c1ccc(Cl)cc1)N1CCCC(c2nc(-c3ccc(F)cc3)no2)C1 (stereo not given),-13,1,-15,-8,14,6
COc1ccc(C)cc1Nc1n[n+](-c2ccccc2)c(-c2cc(OC)c(OC)cc2Br)s1,7,3,15,5,-10,-5
O=C(c1ccco1)N1CCCC(c2nc(-c3ccc(S(=O)(=O)NCc4ccccc4)cc3)no2)C1 (stereo not given),.,.,.,.,65*,3
Cc1c(CNCCc2ccccc2Cl)c(C(=O)O)c(C)n1-c1ccccc1,-15,4,16,-1,57*,.
CS(=O)(=O)c1ccc(-c2cc(NC=O)c3ncc(-c4ccc(F)cc4)n3c2)cc1,-15,2,68*,24,51,4
O=C(NCC[C@@H]1CC[C@@H](NC(=O)c2cnccn2)[C@H](CO)O1)Nc1ccc(Cl)cc1,-8,-1,-20,-15,-2[16.7 µM],-9
CCCC[C@@H](CNC)NC[C@H](NCCCCC1CCCCC1)C(C)C,17,1,28,-16,31,-13
COc1ccc(CNC(=O)Cn2nc([N+](=O)[O-])cc2C)cc1,-2,-1,-7,15,11,3
Cc1ccc(/C=C2/CNC/C(=C/c3ccc(C)cc3)C2=O)cc1,53*,-9,31,9,66*,74*
CCOC(=O)c1c(-c2ccccc2)csc1NC(=O)CCN1CCOCC1,.,.,11,-13,7,.
Cn1c(=O)c(C(=O)NNC(=O)c2ccccc2F)c(O)c2ccccc21,6,0,21,18,14,-14
CCNC(=O)[C@@H]1[C@@H](CO)[C@@H]2Cn3c(ccc(-c4ccccc4)c3=O)[C@@H]2N1Cc1ccc2c(c1)OCO2,-3,-1,23,-8,.,.
C[C@H]1CN([C@@H](C)CO)C(=O)Cc2cc(NC(=O)Nc3ccc(C(F)(F)F)cc3)ccc2O[C@@H]1CN(C)C(=O)Nc1ccc(F)cc1,-7,1,-5,-3,1[16.7 µM],-6
